Source: PubChem BioAssay (NCI)
Compounds without any hit were thinned out: in the full panel of roughly 79,000, 15% have a hit. Unmarked numbers belong to inactive results. The source made the active and inactive calls. No stated cut-off is given here; in the data, active means growth inhibition above about 70%; inactive means the rest.

Assay: NCI Yeast Anticancer Drug Screen. Data for the sgs1 strain (AID 173);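 further: 0% = growth of vehicle-only control cultures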
Settings: S. cerevisiae sgs1 mutant, active compounds read high
Protocol: Growth inhibition of yeast strains with defined genetic alterations is measured as a screen for potential anti-cancer activity. Selected strains with alterations in DNA damage repair or cell cycle control were exposed to compounds and growth inhibition was measured relative to vehicle treated controls. The strain used in this assay is sgs1

Structure (SMILES) | growth inhibition (at 1.2 µM) [%] | growth inhibition (at 3.7 µM) | growth inhibition (at 11.0 µM) | growth inhibition (at 33.0 µM) | growth inhibition (at 100.0 µM)
O=C(O)CCCC1CCCc2c1ccc1ccccc21 (stereo not given) | -1 | -2% | 6% | 64% | 99% (active)
Cc1sc2ccc3ccccc3c2[n+]1C | 3 | 2% | 1% | 19% | 91% (active)
O=C(O)Cc1cc(F)ccc1C(=O)O | 2 | 7% | 9% | 21% | 65%
Cc1c2cccc(Sc3ccccc3)c2c2c3c(cccc13)[S+](c1ccccc1)C2 (stereo not given) | 10 | 40% | 97% (active) | 95% (active) | 87% (active)
Cc1csc(=S)n1OC(=O)NC1CCCCC1 | -42 | 98% (active) | 99% (active) | 100% (active) | 99% (active)
Cc1ccccc1N=Cc1cc(Cl)ccc1O | -2 | -3% | 4% | 20% | 92% (active)
CC(=O)OCC(C)Cc1cc2c(cc1Br)OCO2 (stereo not given) | -66 | -14% | 3% | 15% | 78% (active)
CCCCc1nnc(NS(=O)(=O)c2ccc(C)cc2)s1 | -13 | -22% | -6% | 31% | 80% (active)
